{
  "source": "PubChem BioAssay (EPA / NIEHS)",
  "note": "Inconclusive results are not listed. Calls of active or inactive are those of the source. Rule for the calls, unless noted: active = hit-call score of the fitted dose curve at least 0.9, where 1 is the maximum; inconclusive = response in the unintended direction; inactive = score below 0.9.",
  "data": [
    {"read-out": "not listed separately", "assay": "BSK_SAg_SRB: Viability Assessment in the BioMAP Diversity Plus: SAg Assay (AID 2283096; active = hit-call score of the fitted dose curve at least 0.9, where 1 is the maximum; inactive = score below 0.9;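 note: cells read one day after compound addition; hits may be either gain or loss of signal compared with DMSO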)", "conditions": "primary human HUVEC with PBMC", "method_in_brief": "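Human umbilical vein endothelial cells co-cultured with PBMC, read 24 h after compound dosing. Total protein measured by sulforhodamine B staining (0.1% SRB after 10% TCA fixation, absorbance 560 nm); bidirectional fit versus DMSO baseline.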", "values": [
      {"smiles": "COc1ccc(C(=CC(=O)N2CCOCC2)c2ccc(Cl)cc2)cc1OC", "outcome": "inactive"},
      {"smiles": "C[N+]1(C)CCCCC1", "outcome": "inactive"},
      {"smiles": "CCOP(=S)(OCC)Oc1cc(C)nc(C(C)C)n1", "outcome": "inactive"},
      {"smiles": "CCCCN(CC)c1c([N+](=O)[O-])cc(C(F)(F)F)cc1[N+](=O)[O-]", "outcome": "inactive"},
      {"smiles": "CC(Oc1cccc(Cl)c1)C(=O)O", "note": "(configuration not stated)", "outcome": "inactive"},
      {"smiles": "CCCCSP(=O)(SCCCC)SCCCC", "AC50": "22.5 µM (active)"},
      {"smiles": "CCCCOC(=O)c1ccccc1C(=O)O", "outcome": "inactive"},
      {"smiles": "O=C(O)c1cc(Oc2ccc(C(F)(F)F)cc2Cl)ccc1[N+](=O)[O-]", "outcome": "inactive"},
      {"smiles": "COP(=O)(OC)SCn1c(=O)oc2cc(Cl)cnc21", "AC50": "13.4 µM (active)"},
      {"smiles": "CNC(=O)ON=C(SC)C(=O)N(C)C", "outcome": "inactive"},
      {"smiles": "CCOP(=S)(OCC)OC(Cl)C(Cl)(Cl)Cl", "note": "(configuration not stated)", "AC50": "13 µM (active)"},
      {"smiles": "CCCOc1nn(C(=O)NS(=O)(=O)c2ccccc2C(=O)OC)c(=O)n1C", "outcome": "inactive"},
      {"smiles": "CSc1nnc(C(C)(C)C)c(=O)n1N", "outcome": "inactive"},
      {"smiles": "CCOC(=O)CC(SP(=O)(OC)OC)C(=O)OCC", "note": "(configuration not stated)", "outcome": "inactive"},
      {"smiles": "CC(C)=CC1C(C(=O)OCN2C(=O)C3=C(CCCC3)C2=O)C1(C)C", "note": "(configuration not stated)", "outcome": "inactive"},
      {"smiles": "C#CC(C)(C)NC(=O)c1cc(Cl)cc(Cl)c1", "outcome": "inactive"},
      {"smiles": "COP(=O)(OC)C(O)C(Cl)(Cl)Cl", "note": "(configuration not stated)", "outcome": "inactive"}
    ]},
    {"target": "human CYP19A1, CYP19A1 (gene 1588) (UniProt P11511)", "sequence (P11511 whole entry, looked up)": "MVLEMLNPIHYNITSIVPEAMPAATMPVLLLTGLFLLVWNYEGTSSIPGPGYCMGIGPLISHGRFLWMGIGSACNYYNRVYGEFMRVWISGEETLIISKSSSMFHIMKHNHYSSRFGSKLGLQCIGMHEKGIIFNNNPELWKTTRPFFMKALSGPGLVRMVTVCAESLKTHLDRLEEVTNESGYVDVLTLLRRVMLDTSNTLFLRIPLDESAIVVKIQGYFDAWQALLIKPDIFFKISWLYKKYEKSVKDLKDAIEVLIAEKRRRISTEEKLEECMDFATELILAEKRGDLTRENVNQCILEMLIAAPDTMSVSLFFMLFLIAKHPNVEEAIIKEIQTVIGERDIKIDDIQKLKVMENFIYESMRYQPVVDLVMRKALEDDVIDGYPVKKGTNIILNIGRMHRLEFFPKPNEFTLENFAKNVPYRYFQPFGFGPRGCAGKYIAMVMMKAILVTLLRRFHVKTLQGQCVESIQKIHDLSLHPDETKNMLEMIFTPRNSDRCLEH", "assay": "NVS_ADME_hCYP19A1: NovaScreen (NVS) CYP450-related Enzyme Activity (ADME) Assay for human CYP19A1 (AID 2283098);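 for AC50: potency for inhibitors seen as loss of fluorescent enzyme signal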", "conditions": "not given", "method_in_brief": "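Recombinant enzyme in a cell-free format, read 0.5 h after dosing by fluorescence from a fluorogenic substrate. Loss of signal was fitted against acetonitrile as baseline. Primary screen in duplicate at 10 uM, actives then tested in concentration series.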", "values": [
      {"smiles": "COP(=O)(NC(C)=O)SC", "note": "(configuration not stated)", "outcome": "inactive"},
      {"smiles": "S=C1NCCN1", "outcome": "inactive"},
      {"smiles": "CCCSP(=O)(OCC)SCCC", "outcome": "inactive"},
      {"smiles": "FC(F)C(F)(F)OCC(Cn1cncn1)c1ccc(Cl)cc1Cl", "note": "(configuration not stated)", "AC50": "2.15 µM (active)"},
      {"smiles": "CCc1cccc(C)c1N(C(=O)CCl)C(C)COC", "note": "(configuration not stated)", "outcome": "inactive"},
      {"smiles": "CSc1nc(NC(C)C)nc(NC(C)C)n1", "outcome": "inactive"},
      {"smiles": "CCOP(=S)(OCC)Oc1ccc([N+](=O)[O-])cc1", "outcome": "inactive"},
      {"smiles": "CCOP(=O)(OCC)Oc1cc(C)nc(C(C)C)n1", "outcome": "inactive"},
      {"smiles": "CC[C@H](C)[C@H]1O[C@]2(C=C[C@@H]1C)C[C@@H]1C[C@@H](C/C=C(\\C)[C@@H](O[C@H]3C[C@H](OC)[C@@H](O[C@H]4C[C@H](OC)[C@@H](NC)[C@H](C)O4)[C@H](C)O3)[C@@H](C)/C=C/C=C3\\CO[C@@H]4[C@H](O)C(C)=C[C@@H](C(=O)O1)[C@]34O)O2", "outcome": "inactive"},
      {"smiles": "COc1ccc(C(=CC(=O)N2CCOCC2)c2ccc(Cl)cc2)cc1OC", "AC50": "4.42 µM (active)"},
      {"smiles": "CCOP(=S)(OCC)Oc1cc(C)nc(C(C)C)n1", "outcome": "inactive"},
      {"smiles": "CCCCN(CC)c1c([N+](=O)[O-])cc(C(F)(F)F)cc1[N+](=O)[O-]", "AC50": "1.93 µM (active)"},
      {"smiles": "CCCCOC(=O)c1ccccc1C(=O)O", "outcome": "inactive"},
      {"smiles": "CNC(=O)ON=C(SC)C(=O)N(C)C", "outcome": "inactive"},
      {"smiles": "CCOC(=O)CC(SP(=O)(OC)OC)C(=O)OCC", "note": "(configuration not stated)", "outcome": "inactive"},
      {"smiles": "C#CC(C)(C)NC(=O)c1cc(Cl)cc(Cl)c1", "outcome": "inactive"}
    ]},
    {"target": "human CYP2A6, CYP2A6 (gene 1548) (UniProt P11509)", "sequence (P11509 whole entry, looked up)": "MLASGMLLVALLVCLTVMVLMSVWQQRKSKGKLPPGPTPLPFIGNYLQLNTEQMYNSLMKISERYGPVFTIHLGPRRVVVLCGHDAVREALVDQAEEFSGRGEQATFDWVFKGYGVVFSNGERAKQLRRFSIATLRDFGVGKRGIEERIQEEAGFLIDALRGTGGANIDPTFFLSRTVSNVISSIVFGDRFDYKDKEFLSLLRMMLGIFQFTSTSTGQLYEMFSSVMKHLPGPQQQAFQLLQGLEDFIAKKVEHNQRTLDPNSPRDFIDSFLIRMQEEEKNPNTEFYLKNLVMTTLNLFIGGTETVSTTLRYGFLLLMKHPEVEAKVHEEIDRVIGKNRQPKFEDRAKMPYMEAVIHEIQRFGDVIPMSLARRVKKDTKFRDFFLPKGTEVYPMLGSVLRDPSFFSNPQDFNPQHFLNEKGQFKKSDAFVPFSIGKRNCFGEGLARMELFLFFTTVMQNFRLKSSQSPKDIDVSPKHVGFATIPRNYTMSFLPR", "assay": "NVS_ADME_hCYP2A6: NovaScreen (NVS) CYP450-related Enzyme Activity (ADME) Assay for human CYP2A6 (AID 2283099)", "conditions": "not given", "method_in_brief": "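Cell-free fluorescence readout of recombinant human CYP2A6 expressed in insect cells, read 0.5 h after dosing; loss of signal versus acetonitrile negative control. Primary screen in duplicate at 10 uM; actives re-run in concentration-response up to 20 uM.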", "values": [
      {"smiles": "S=C1NCCN1", "AC50": "3.94 µM (active)"},
      {"smiles": "FC(F)C(F)(F)OCC(Cn1cncn1)c1ccc(Cl)cc1Cl", "note": "(configuration not stated)", "outcome": "inactive"},
      {"smiles": "CCOC(=O)CC(SP(=O)(OC)OC)C(=O)OCC", "note": "(configuration not stated)", "outcome": "inactive"}
    ]},
    {"target": "human CYP1A1, CYP1A1 (gene 1543) (UniProt P04798)", "sequence (P04798 whole entry, looked up)": "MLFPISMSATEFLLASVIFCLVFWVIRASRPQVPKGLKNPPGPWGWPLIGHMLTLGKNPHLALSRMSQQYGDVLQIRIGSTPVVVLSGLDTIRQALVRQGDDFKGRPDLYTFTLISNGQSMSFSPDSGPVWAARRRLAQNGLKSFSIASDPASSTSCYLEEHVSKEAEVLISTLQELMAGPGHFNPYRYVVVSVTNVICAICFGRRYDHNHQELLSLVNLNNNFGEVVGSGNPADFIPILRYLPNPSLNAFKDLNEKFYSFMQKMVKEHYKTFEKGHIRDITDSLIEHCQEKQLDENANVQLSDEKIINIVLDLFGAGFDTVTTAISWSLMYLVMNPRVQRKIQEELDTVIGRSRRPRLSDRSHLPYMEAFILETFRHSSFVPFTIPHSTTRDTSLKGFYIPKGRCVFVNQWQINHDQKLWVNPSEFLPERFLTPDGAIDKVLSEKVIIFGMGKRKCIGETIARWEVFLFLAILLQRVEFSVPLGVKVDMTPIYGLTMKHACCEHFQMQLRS", "assay": "NVS_ADME_hCYP1A1: NovaScreen (NVS) CYP450-related Enzyme Activity (ADME) Assay for human CYP1A1 (AID 2283100)", "conditions": "not given", "method_in_brief": "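Cell-free fluorescence assay of recombinant human CYP1A1 activity with a specific substrate, read 1 h after dosing. Compounds were screened in duplicate at 10 uM, then hits tested in concentration-response up to 20 uM; acetonitrile served as baseline.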", "values": [
      {"smiles": "CSc1nc(NC(C)C)nc(NC(C)C)n1", "AC50": "6.84 µM (active)"},
      {"smiles": "CCOP(=O)(NC(C)C)Oc1ccc(SC)c(C)c1", "note": "(configuration not stated)", "AC50": "4.81 µM (active)"},
      {"smiles": "CCOP(=S)(OCC)Oc1ccc([N+](=O)[O-])cc1", "AC50": "3.28 µM (active)"},
      {"smiles": "COc1ccc(C(=CC(=O)N2CCOCC2)c2ccc(Cl)cc2)cc1OC", "AC50": "6.61 µM (active)"},
      {"smiles": "CCOC(=O)CC(SP(=O)(OC)OC)C(=O)OCC", "note": "(configuration not stated)", "outcome": "inactive"},
      {"smiles": "C#CC(C)(C)NC(=O)c1cc(Cl)cc(Cl)c1", "AC50": "2.56 µM (active)"}
    ]}
  ]
}
